Inconclusive results are not listed. Calls of active or inactive are those of the source. Rule for the calls: active = hit-call score of the fitted dose curve at least 0.9, where 1 is the maximum; inconclusive = response in the unintended direction; inactive = score below 0.9.
Columns and labels:
[1] = TOX21_p53_BLA_p2_viability: Viability Assessment in the Tox21 HCT-116 p53 Agonism Beta-lactamase Assay, Phase 2 (AID 2283591);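 note: compound exposure lasted 16 h at 37 °C; actives lower the ATP signal meaning cytotoxicity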
Procedure, shortened: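 Cytotoxicity readout: CellTiter-Glo ATP luminescence, 30 min at room temperature, after the beta-lactamase read. Cells were HCT116 exposed 16 h at 37C to compounds pin-transferred at 217-fold dilution from DMSO stocks.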

[2] = biological target: Cellular tumor antigen p53 (Homo sapiens) (UniProt P04637); assay: TOX21_p53_BLA_p2_ratio: Tox21 HCT-116 p53 Agonism Beta-lactamase Assay, Ratio, Phase 2 (AID 2283592)
Procedure, shortened: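 Human colon HCT116 cells with an inducible p53 beta-lactamase reporter are exposed to test chemicals for 16 h at 37C. Reporter induction is read as the 460/530 nm emission ratio after CCF4-AM loading, normalized to DMSO.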

[3] = TOX21_p53_BLA_p3_viability: Viability Assessment in the Tox21 HCT-116 p53 Agonism Beta-lactamase Assay, Phase 3 (AID 2283593);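 note: cells exposed to compound for 16 h before reading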
Procedure, shortened: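 Cellular ATP was quantified by CellTiter-Glo luminescence, read after 30 min at room temperature. Beforehand, HCT116 cells (4000/well) received compound 5 h post-seeding, 217-fold diluted from DMSO, then incubated 16 h at 37C.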

[4] = biological target: Cellular tumor antigen p53 (Homo sapiens) (UniProt P04637); assay: TOX21_p53_BLA_p3_ratio: Tox21 HCT-116 p53 Agonism Beta-lactamase Assay, Ratio, Phase 3 (AID 2283596)
Procedure, shortened: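 HCT116 p53-bla cells (4000/well) given compound in DMSO (217-fold dilution) after 5 h, incubated 16 h at 37C. CCF4-AM substrate 2 h at room temperature; 460/530 nm emission ratio, gain fitted against DMSO.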

[5] = biological target: Cellular tumor antigen p53 (Homo sapiens) (UniProt P04637); assay: TOX21_p53_BLA_p5_ratio: Tox21 HCT-116 p53 Agonism Beta-lactamase Assay, Ratio, Phase 5 (AID 2283599)
Procedure, shortened: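 Beta-lactamase reporter ratio (blue 460 nm over green 530 nm, 405 nm excitation) after 2 h CCF4-AM loading, in HCT-116 cells exposed 16 h at 37 C to compounds pinned at 217-fold dilution. Increases relative to DMSO baseline scored.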

[6] = biological target: Cellular tumor antigen p53 (Homo sapiens) (UniProt P04637); assay: TOX21_p53_BLA_p4_ratio: Tox21 HCT-116 p53 Agonism Beta-lactamase Assay, Ratio, Phase 4 (AID 2283601)
Procedure, shortened: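 Signal is the blue/green (460nm/530nm) ratio of cleaved versus uncleaved CCF4-AM substrate, read after 2 h substrate loading. Cells were HCT116 carrying the p53-responsive beta-lactamase reporter, dosed 16 h at 37C, 5% CO2; CellTiter-Glo measured in parallel.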

[7] = TOX21_p53_BLA_p4_viability: Viability Assessment in the Tox21 HCT-116 p53 Agonism Beta-lactamase Assay, Phase 4 (AID 2283597);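 note: hits lower the luminescence signal meaning cytotoxicity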
Procedure, shortened: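 Luminescent ATP readout (CellTiter-Glo, 30 min, room temperature) in the same wells as the p53 bla ratio. HCT116 cells were treated for 16 h at 37C with DMSO-dissolved compounds.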

[8] = TOX21_p53_BLA_p5_viability: Viability Assessment in the Tox21 HCT-116 p53 Agonism Beta-lactamase Assay, Phase 5 (AID 2283600)
Procedure, shortened: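 Seeded cells (4000/well) settle 5 h before compound addition. Plates then incubate 16 h at 37C, receive FRET substrate for 2 h, and finally CellTiter-Glo, with luminescence measured after a 30 min room-temperature incubation.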

Measured: AC50

Sequence of Cellular tumor antigen p53 (Homo sapiens) (P04637 whole entry, looked up): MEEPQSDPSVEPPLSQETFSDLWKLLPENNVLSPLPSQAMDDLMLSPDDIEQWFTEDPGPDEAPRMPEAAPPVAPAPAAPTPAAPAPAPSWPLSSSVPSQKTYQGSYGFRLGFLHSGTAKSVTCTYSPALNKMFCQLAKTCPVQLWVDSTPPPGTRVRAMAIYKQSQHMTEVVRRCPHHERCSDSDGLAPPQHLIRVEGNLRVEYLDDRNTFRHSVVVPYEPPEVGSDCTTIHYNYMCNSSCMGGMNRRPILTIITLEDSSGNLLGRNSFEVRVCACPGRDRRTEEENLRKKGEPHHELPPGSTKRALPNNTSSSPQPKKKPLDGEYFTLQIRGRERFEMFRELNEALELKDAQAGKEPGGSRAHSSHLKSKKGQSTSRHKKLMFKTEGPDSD

O=CC(Br)(Br)Br
active: [2] 82.7 µM | [5] 29.9 µM
inactive: [1] | [3] | [4] | [6]

COC(=O)[C@@H](N)CCCN/C(N)=N/[N+](=O)[O-]
not listed: [7] | [8]
inactive: all other assays above

CC(C)(C)NCC(O)c1cc(Cl)c(N)c(C(F)(F)F)c1 (centres undefined)
not listed: [4]
inactive: all other assays above

CN1[C@@H]2CC[C@H]1CC(OC(=O)c1cc(Cl)cc(Cl)c1)C2 (some centres undefined)
not listed: [4]
inactive: all other assays above

C[C@]12N[C@H](Cc3ccccc31)c1ccccc12
not listed: [5] | [7]
inactive: all other assays above

BrCCc1ccccc1
inactive: [1] | [2] | [3] | [4] | [8]

CNCC(O)c1ccc(O)cc1 (centres undefined)
not listed: [4]
inactive: all other assays above

COC(=O)C(C)N(C(=O)c1ccco1)c1c(C)cccc1C (centres undefined)
inactive: [1] | [2] | [3] | [7] | [5]
